Source: PubChem BioAssay (NCI)
Where “and” joins values, the source holds several entries; their conditions need not be identical. Equal entries are not always repeated. The panel holds about 79,000 compounds, 15% with a hit somewhere; the sample as a whole holds those more often. Unmarked numbers belong to inactive results. Calls of active or inactive are those of the source. Rule as the data show it: active = growth inhibition above about 70%; inactive = the rest.

Columns and labels:
[1] = NCI Yeast Anticancer Drug Screen. Data for the rad50 strain (AID 155);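 also: 0% = growth of vehicle-only cultures of the same strain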; conditions: S. cerevisiae rad50 strain growth inhibition, active compounds read high; at 50.0 µM unless noted
Summary of the method: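 Genetically altered yeast (DNA repair pathway); compound treatment; growth inhibition vs vehicle ctrl.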

[2] = NCI Yeast Anticancer Drug Screen. Data for the mec2-1 strain (AID 157); conditions: S. cerevisiae mec2-1 strain, active compounds read high; at 50.0 µM unless noted
Summary of the method: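 Strain: mec2-1 (DNA repair/cell cycle alteration). Compound exposure, then growth measured; inhibition expressed relative to vehicle.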

[3] = NCI Yeast Anticancer Drug Screen. Data for the sgs1 mgt1 strain (AID 161);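 also: 0% = growth of cultures given vehicle only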; conditions: S. cerevisiae sgs1 mgt1 strain, active compounds read high; at 50.0 µM unless noted
Summary of the method: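 Read-out: growth inhibition vs vehicle controls. Cells: mutant yeast strain deficient in DNA damage repair.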

[4] = NCI Yeast Anticancer Drug Screen. Data for the cln2 rad14 strain (AID 165);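 also: 0% = growth equal to vehicle treated cultures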; conditions: S. cerevisiae cln2 rad14 strain, active compounds read high; at 50.0 µM unless noted
Summary of the method: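 Compounds are applied to the cln2 rad14 yeast strain, and growth is then compared with that of vehicle-treated cultures to give inhibition.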

[5] = NCI Yeast Anticancer Drug Screen. Data for the bub3 strain (AID 167); conditions: S. cerevisiae bub3 mutant strain, active compounds read high; at 50.0 µM unless noted
Summary of the method: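 Yeast carrying a defined mutation is treated with each compound, and growth is compared with that of vehicle-exposed cells to give inhibition.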

[6] = NCI Yeast Anticancer Drug Screen. Data for the mlh1 rad18 strain (AID 175); conditions: S. cerevisiae mlh1 rad18 strain growth inhibition, active compounds read high; at 50.0 µM unless noted
Summary of the method: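 Read-out is yeast growth inhibition, calculated against vehicle-only controls. The compound was applied to a strain engineered with DNA damage repair alterations.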

SMILES	growth inhibition [1]	growth inhibition [2]	growth inhibition [3]	growth inhibition [4]	growth inhibition [5]	growth inhibition [6]
COCCC(=O)OCCC(C)OC (stereo unspecified)	21.6%	-4.1%	3.65%	1.95%	-42.2%	-11.2%
CCOc1ccc2c(c1)S(=O)(=O)OC2=O	-11.1%	0.6%	7%	25.6%	5.2%	2.35%
CC12C(=C(C#N)C(=N)N1c1ccc(Cl)c(Cl)c1)C=C(O)CC2SCCS(=O)(=O)O (stereo unspecified)	13.2%	1.4%	-1%	27.4%	-11.4%	10.8%
O=CC(=O)O	28.1%	-19.6%	15.7%	13.7%	26.6%	25.7%
O=c1oc2c3ccc4ccccc4c3n(CCN3CCOCC3)c2c2ccccc12	19.1%	-3.6%	-29.6%	2.35%	-19.9%	-3.9%
CCOC(=O)c1nc(N)nc(N)c1-c1ccc(Cl)cc1	3.6%	10.7%	-3.4%	-4.9%	15.6%	-1.2%
C=C(C)C(C)OC(=O)Nc1ccccc1 (stereo unspecified)	12.7%	-3.05%	-16.1%	7.4%	-3.95%	-37.5%
CCN(CC)CC(=O)Nc1ccc2c(c1)C(=O)c1ccc(NC(=O)CN(CC)CC)cc1C2=O	22.1%	8%	-4.5%	16.4%	-1.2%	-8%
CC1(C)Oc2nc[nH]c(=O)c2C1c1ccccc1 (stereo unspecified)	2.55%	-4.5%	-0.4%	-20.1%	-19.4%	5.35%
O=[N+]([O-])c1ccc(-n2nnc(C3=NCCCN3)c2-c2ccc(Cl)cc2)cc1	-11.3%	-8.1%	-5.75%	8.6%	5.55%	-19.6%
O=c1[nH]c(=O)n(C2CC(O)C(CO)O2)cc1OCCCc1ccccc1 (stereo unspecified)	-27.8%	0.75%	12.2%	13.8%	-0.5%	-3.2%
CCOC(=O)c1ccc2c(c1)C(=O)c1cc([N+](=O)[O-])ccc1-2	2.85%	13.2%	4.8%	10.6%	26.7%	23.1%
C=CC[N+]1(CCOC(=O)C(c2ccccc2)C2C=CCC2)CCCC1 (stereo unspecified)	-17.1%	1.35%	-6.9%	-13.8%	-13.9%	-22.4%
Cc1ccc(S(=O)(=O)C2OC(CO)C(O)C(O)C2O)cc1 (stereo unspecified)	-11.5%	-16.6%	-5.55%	-21.1%	14.9%	-6.25%
Cc1ccc(C)c(Nc2c(C)ccc(C)c2C(=O)O)c1	-5.3%	-1.05%	12.4%	14%	-10.1%	-12.6%
O=C(Nc1ccccc1C(F)(F)F)C(c1ccccc1)c1ccccc1	19.5%	12.2%	8.15%	9.55%	10.8%	3.35%
O=C(CSS(=O)(=O)O)Nc1ccccc1	17.6%	-0.65%	7.5%	14.6%	9.65%	-8.05%
O=C(O)CNC(=S)SCC(=O)O	-2.4%	-6.55%	-23.1%	-32.4%	5.2%	-19.6%
O=C(CCS(=O)(=O)CCC(=O)c1ccc2ccccc2c1)c1ccc2ccccc2c1	-66.8%	-13.2%	-2.4%	-35.3%	0.25%	-52.5%
Cc1c(C)c(C)c(CCc2c(C)c(C)c(C)c(C)c2C)c(C)c1C	-16.8%	-1.25%	-0.9%	-16.5%	-4.15%	-12.3%
Clc1cc2cc3cccc[n+]3cc2cc1Cl	54%	16.1%	26.2%	-22.9%	14.6%	3.7%

SMILES	growth inhibition [1]	growth inhibition [2]	growth inhibition [3]	growth inhibition [4]	growth inhibition [5]	growth inhibition [6]
O=C(Cl)C(=O)c1c[nH]c2ccccc12	6.2%	-1.95%	-3%	1.65%	-33.6%	-12.5%
C=CCOC(=O)COc1ccc(Cl)cc1	-0.95%	-8.1%	-12.3%	-2.15%	-7.75%	0.55%
C[N+](C)(C)CC1CCC/C1=N\OC(=O)c1ccccc1 (stereo unspecified)	-17.8%	1.85%	11.8%	12.8%	14.2%	-2.7%
Cc1ccc(S(=O)(=O)OC2CCN(C)CC2)cc1	36.5%	6.75%	15.8%	9.6%	43.2%	30.1%
CCOC(Cc1ccccc1)OCC	20.9%	19.9%	18.4%	-0.7%	10.9%	12.7%
COc1cccc(/C=C/c2ccnnc2)c1	4.3%	-2.8%	-7.55%	-7.65%	16.9%	-3.85%
O=C1OCC/C1=C\c1ccc2c(c1)OCO2	40.4%	-26.5%	20%	-2.85%	-10.2%	-2.4%
CC[N+](CC)(CC)Cc1cn(S(=O)(=O)c2ccccc2)c2ccccc12	4.3%	-0.7%	-0.95%	-64.7%	-0.7%	5.95%
NC(=O)CSc1c2cc(O)ccc2nc2ccc(O)cc12	-17.8%	-6.95%	-12.6%	37.5%	-19.4%	26.7%
COc1cc(NC(C)=O)c2c(c1)SCC(=O)N2	3.2%	-34.5%	-3.7%	5.2%	24%	1.4%
O=C(c1cccs1)N(C(=S)N1CCN(c2ccccc2)CC1)C1CCCCC1	-0.45%	-5.9%	-8%	13.4%	-26.8%	-10.4%
C=CCSC(=S)Nc1nc2ccc([N+](=O)[O-])cc2s1	-4.1%	8.9%	7.45%	7.8%	-10.8%	-5.9%
CN(C1=CC(=O)c2ccccc2C1=O)C1CCCCC1	14.1%	49.5%	37.4%	-7.05%	63%	42.2%
O=C1NC(=O)C2C3OC(C(Cl)C3Cl)C12 (stereo unspecified)	0.8% and 18.2%	-19.5% and 11.5%	-7.85% and 12.5%	20.4% and 42.7%	-4.95% and 7.95%	-7.85% and -1.25%
CC(=O)N1C(Nc2cnc3ccccc3c2)CCN1c1ccccc1 (stereo unspecified)	-31.4%	-48.6%	-13.8%	0.4%	1.25%	-14%
O=[N+]([O-])c1ccc(CS(=O)Cc2ccccc2)cc1 (stereo unspecified)	10.9%	-18.6%	1.35%	0.05%	6.75%	31.7%
COc1cccc2c(SC)c(C)[nH]c12	14.9%	-0.4%	18.8%	-0.05%	-19.8%	14.8%
CS/C(C)=N/OC(=O)NCCCCNc1ccc(N=[N+]=[N-])cc1	13.9%	-4.15%	5.4%	36.7%	4.5%	0.6%
CC(=O)Oc1c(C)c2c(c3ncccc13)OC(C)C2 (stereo unspecified)	39.2%	14.1%	32.4%	19.1%	40.1%	34.8%
Cc1cccc(NC(=O)OC/C=C/c2ccccc2)c1	10.3%	70.5% (active)	53.5%	0.65%	31.4%	4.95%
